Experimental data as given in PubChem BioAssay (NCI).
This is part of a sample that, as a whole, favours compounds with a hit. Of some 83,000 tested, about 20% had one in any assay.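 Testing used 96-well plates and a 48-hour single-concentration exposure. Example: -40 means 40% of the starting cells died.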 Unmarked numbers belong to inactive results. Calls of active or inactive are those of the source. The calls were made as follows: active = growth percent below 10; inactive = the rest.

What was measured:
Test in all cases: NCI-60 one-dose screen, 48 h (100 = growth as untreated, 0 = no growth, -100 = all killed)
Settings in all cases: 10 µM unless noted
SK-MEL-2 melanoma = test system: SK-MEL-2 melanoma
EKVX NSCLC = test system: EKVX NSCLC
SN12C renal = test system: SN12C renal
UO-31 renal = test system: UO-31 renal
TK-10 renal = test system: TK-10 renal
ACHN renal = test system: ACHN renal
CAKI-1 renal = test system: CAKI-1 renal
A498 renal = test system: A498 renal
CCRF-CEM leukemia = test system: CCRF-CEM leukemia
MOLT-4 leukemia = test system: MOLT-4 leukemia
SR leukemia = test system: SR leukemia
RPMI-8226 leukemia = test system: RPMI-8226 leukemia
OVCAR-8 ovarian = test system: OVCAR-8 ovarian
OVCAR-5 ovarian = test system: OVCAR-5 ovarian
SK-OV-3 ovarian = test system: SK-OV-3 ovarian
IGROV1 ovarian = test system: IGROV1 ovarian
OVCAR-3 ovarian = test system: OVCAR-3 ovarian
HS 578T breast = test system: HS 578T breast
NCI/ADR-RES ovarian = test system: NCI/ADR-RES ovarian

Row | Compound | growth (SK-MEL-2 melanoma) | growth (EKVX NSCLC) | growth (SN12C renal) | growth (UO-31 renal) | growth (TK-10 renal) | growth (ACHN renal) | growth (CAKI-1 renal) | growth (A498 renal) | growth (CCRF-CEM leukemia) | growth (MOLT-4 leukemia) | growth (SR leukemia) | growth (RPMI-8226 leukemia) | growth (OVCAR-8 ovarian) | growth (OVCAR-5 ovarian) | growth (SK-OV-3 ovarian) | growth (IGROV1 ovarian) | growth (OVCAR-3 ovarian) | growth (HS 578T breast) | growth (NCI/ADR-RES ovarian)
1 | C=C(C)[C@@H]1CC[C@]2(C)[C@H](CC[C@@H]3[C@@H]([C@@](C)(O)CCC=C(C)C)CC[C@]32C)[C@@]1(C)CCC(=O)N1CCN(C)CC1 | -88.5% [100 µM] (active) | -66.4% [100 µM] (active) | -95.6% [100 µM] (active) | -100% [100 µM] (active) | -79.3% [100 µM] (active) | -100% [100 µM] (active) | -90.7% [100 µM] (active) | -96% [100 µM] (active) | -27.6% [100 µM] (active) | -41.2% [100 µM] (active) | 7.02% [100 µM] (active) | -38.4% [100 µM] (active) | -65.6% [100 µM] (active) | -93.3% [100 µM] (active) | -83.4% [100 µM] (active) | -82.5% [100 µM] (active) | -85.9% [100 µM] (active) | -41.5% [100 µM] (active) | -87% [100 µM] (active)
2 | CCOC(=O)c1nc2c3ccccc3ccn2c1C(=O)OC | 102% | 80.2% | 96.9% | 91.7% | 81.1% | 94% | 97.2% | 64% | 88.2% | 84.5% | 130% | 86.9% | 100% | 89.5% | 94% | 94.3% | 106% | 105% | 102%
3 | COc1cc(Cl)cc(-c2nn(C(=O)NS(=O)(=O)c3ccccc3)cc2-c2ccncc2)c1 | 98.7% | 61.2% | 94.5% | 70.6% | 97.2% | 80% | 80.9% | 82.9% | 94.6% | 82.8% | 87.6% | 91.7% | 33.1% | 96.5% | 83.2% | 92.1% | 104% | 79.2% | 97.5%
4 | C=C(C)[C@@H]1CC[C@]2(COCCCN)CC[C@]3(C)[C@H](CC[C@@H]4[C@@](C)(CCCNCCCN)[C@H](C(=C)C)CC[C@]43C)[C@@H]12 | -59.3% [100 µM] (active) | -60.8% [100 µM] (active) | -52% [100 µM] (active) | -79.8% [100 µM] (active) | -62.4% [100 µM] (active) | -67.5% [100 µM] (active) | -77.1% [100 µM] (active) | -77% [100 µM] (active) | -26.9% [100 µM] (active) | -31.6% [100 µM] (active) | 44.4% [100 µM] | -53.4% [100 µM] (active) | -56.7% [100 µM] (active) | -63.6% [100 µM] (active) | -60.4% [100 µM] (active) | -58.6% [100 µM] (active) | -53.3% [100 µM] (active) | -39.2% [100 µM] (active) | -53.6% [100 µM] (active)
5 | CC1(C)CC[C@]23CC[C@]4(C)[C@H](CC[C@@H]5[C@@]6(C)C/C(=C/c7ccncc7)C(=O)C(C)(C)[C@@H]6CC[C@]54C)[C@H]2[C@H]1OC3=O | 29.5% [100 µM] | 85.5% [100 µM] | 65.6% [100 µM] | 91.8% [100 µM] | 51.5% [100 µM] | 43.9% [100 µM] | 50.8% [100 µM] | 58.6% [100 µM] | 79.3% [100 µM] | 69.1% [100 µM] | 93.5% [100 µM] | 41.1% [100 µM] | 51.9% [100 µM] | 111% [100 µM] | 47.7% [100 µM] | 70.1% [100 µM] | 85.2% [100 µM] | -3.34% [100 µM] (active) | 64.4% [100 µM]
6 | O=C(N/N=C\c1cc(Cl)ccc1O)N/N=C/c1cc(Cl)ccc1O | 70.6% | 69.4% | 66.8% | 17.3% | 55.4% | 27.5% | 60.2% | 80.3% | 27.4% | 43.2% | 35.4% | 29.4% | 43.4% | 75.6% | 73.7% | 49.1% | 10.2% | 34.6% | 16%
7 | CCc1cccc(Cl)c1 | 118% | 105% | 90.6% | 85.3% | 107% | 98.9% | 108% | 120% | 88.2% | 98.1% | 103% | 101% | 104% | 105% | 107% | 100% | 110% | 118% | 103%
8 | C=C(CC(=O)OC)C(C)=O | 118% | 99% | 100% | 88.2% | 107% | 109% | 101% | 95.1% | 118% | 95.2% | 112% | 120% | 107% | 112% | 103% | 101% | 106% | 96.5% | 113%
9 | C[C@H]1[C@H](C)CC[C@]2(C(=O)N3CCN(C)CC3)CC[C@]3(C)C(=CC[C@@H]4[C@@]5(C)C/C(=C/c6ccco6)C(=O)C(C)(C)[C@@H]5CC[C@]43C)[C@H]12 | 42.1% [100 µM] | 42.3% [100 µM] | 28% [100 µM] | -97.5% [100 µM] (active) | 43.7% [100 µM] | 20.8% [100 µM] | 26.2% [100 µM] | 53.8% [100 µM] | 16.5% [100 µM] | 22.6% [100 µM] | 32% [100 µM] | 19.5% [100 µM] | 25.4% [100 µM] | 63.5% [100 µM] | 59.3% [100 µM] | 3.24% [100 µM] (active) | 40.1% [100 µM] | 53.2% [100 µM] | 37.9% [100 µM]
10 | CC(C)[C@H]1CCC2=C3CC[C@]45OC(=O)[C@@]6(CCC(C)(C)C[C@H]64)CC[C@@]5(C)[C@]3(C)CC[C@@]21C | 74.9% [100 µM] | 88.3% [100 µM] | 70.6% [100 µM] | 67.9% [100 µM] | 101% [100 µM] | 72.4% [100 µM] | 53.7% [100 µM] | 103% [100 µM] | 49.7% [100 µM] | 26.5% [100 µM] | 60.3% [100 µM] | 58.2% [100 µM] | 70.3% [100 µM] | 107% [100 µM] | 75.3% [100 µM] | 61% [100 µM] | 80.2% [100 µM] | 61.6% [100 µM] | 81.9% [100 µM]
11 | Clc1ccc(/C=N/Nc2nc3ccccc3s2)c(Cl)c1 | 112% | 66.9% | 95.3% | 68.2% | 95.4% | 82.8% | 82% | 81.6% | 80.5% | 98.4% | 91% | 91.2% | 79.3% | 103% | 74% | 67% | 87.3% | 84.8% | 89.7%
12 | CCCCCCCCN(CCCCCCCC)CC(O)c1ccc(Cl)c(C)c1Cl (stereo not given) | 123% | 99.4% | 84% | 45.1% | 94.6% | 74.7% | 72.5% | 70.7% | 78% | 91.4% | 52.6% | 72.8% | 93.6% | 84.1% | 77.5% |  | 88.9% |  | 89.6%
13 | CC1(C)CC[C@]2(C(N)=O)CC[C@]3(C)C(=CC[C@@H]4[C@@]5(C)C/C(=C/c6cccnc6)C(=O)C(C)(C)[C@@H]5CC[C@]43C)[C@@H]2C1 | -57.5% [100 µM] (active) | 1.54% [100 µM] (active) | -58.8% [100 µM] (active) | -95.1% [100 µM] (active) | -14.8% [100 µM] (active) | -61.1% [100 µM] (active) | -30.6% [100 µM] (active) | -83.4% [100 µM] (active) | 2.68% [100 µM] (active) | -9.98% [100 µM] (active) | 8.68% [100 µM] (active) | -37.1% [100 µM] (active) | -21.6% [100 µM] (active) | -64% [100 µM] (active) | 6.72% [100 µM] (active) | -29.5% [100 µM] (active) | -64.2% [100 µM] (active) | 1.61% [100 µM] (active) | -25.7% [100 µM] (active)
